Hits are enriched below; roughly 6.7% of the tested compounds scored in any of these assays.
BoNT A protease: BoNT/A light chain protease inhibitors, primary screen, biochemical, flow cytometry, MLPCN library | Botulinum neurotoxin type A light chain protease (Clostridium botulinum A str. ATCC 3502) | multiplex microsphere protease substrate cleavage | inhibition, % at 10 µM | 0.17% of 360,000 active | AID 588499, 2011; in the data active = inhibition above about 30%; inconclusive = no clear call, values can overlap the other calls
BoNT-F LC inh: BoNT/F light chain protease inhibitors, primary screen, biochemical, flow cytometry, MLPCN library; Botulinum neurotoxin type F light chain protease (Clostridium botulinum); Multiplex microsphere protease cleavage assay; inhibition, % at 10 µM; 0.22% of 360,000 active; in the data active = inhibition above about 35%, passing the limit was not always enough; inconclusive = no clear call, values can overlap the other calls
GDH-TPI counter-1: GDH-TPI coupling enzyme inhibitors, primary screen, artefact control for M. tuberculosis FBA inhibitor project, biochemical, absorbance, full deck | GDH-TPI coupled enzyme counterscreen, NADH absorbance | inhibition, % at 4.8 µM | 1.2% of 360,000 active | AID 588335, 2011; in the data active = inhibition above about 30%
Anthrax LF prot: Bacillus anthracis LF protease inhibitors, primary screen, biochemical, multiplex microsphere, MLPCN library; Lethal factor (Bacillus anthracis), P15917; multiplex microsphere protease cleavage assay; inhibition, % at 10 µM; 0.12% of 360,000 active; in the data active = inhibition above about 30%; inconclusive = no clear call, values can overlap the other calls
Bead autofluor: compound fluorescence in toxin protease inhibitor counterscreen; 3.1% of 360,000 active; compound autofluorescence counterscreen, microsphere flow cytometry; hits give high values; fluorescence intensity (test concentration not listed); AID 624483; in the data active = fluorescence intensity above about 16000; inconclusive = no clear call, values can overlap the other calls
FBA Mtb inh: Mtb FBA enzyme inhibitors, primary screen, biochemical, fluorescence, strain H37Rv; Fructose-bisphosphate aldolase (Mycobacterium tuberculosis (strain ATCC 25618 / H37Rv)), …; AID 588726, 2011; purified M. tuberculosis FBA, fluorescence read-out; 2.3% of 360,000 active; inhibition, % at 1 µM
Target sequence (P9WQA3 whole entry, looked up): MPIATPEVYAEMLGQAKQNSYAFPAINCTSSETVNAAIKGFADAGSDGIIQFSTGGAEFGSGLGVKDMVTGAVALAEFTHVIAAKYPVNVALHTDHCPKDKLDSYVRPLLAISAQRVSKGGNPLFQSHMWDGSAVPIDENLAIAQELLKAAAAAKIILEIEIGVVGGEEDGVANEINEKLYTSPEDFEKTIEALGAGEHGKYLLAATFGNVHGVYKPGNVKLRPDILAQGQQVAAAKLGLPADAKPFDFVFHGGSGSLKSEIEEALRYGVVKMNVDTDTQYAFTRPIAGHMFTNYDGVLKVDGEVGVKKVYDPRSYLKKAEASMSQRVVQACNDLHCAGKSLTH
Mtb FBA inh conf: M. tuberculosis aldolase blockers, biochemical, fluorescence, strain H37Rv, confirmation; shares compounds with FBA Mtb inh; purified M. tuberculosis FBA, fluorescence read-out; inhibition, % at 1 µM; 78% of 5,600 active
GDH-TPI counter-2: GDH-TPI coupling enzyme inhibitors, artefact control for M. tuberculosis FBA inhibitor project, biochemical, fluorescence, high throughput; shares compounds with FBA Mtb inh; GDH-TPI coupled enzyme counterscreen; inhibition, % at 1 µM; 81% of 5,600 active; AID 652141, 2013; in the data active = inhibition above about 10%
GDH-TPI dose: GDH-TPI coupling enzyme inhibitors, dose response, artefact control for M. tuberculosis FBA inhibitor project, biochemical, fluorescence, IC50. shares compounds with FBA Mtb inh. GDH-TPI coupled enzyme assay, artifact counterscreen. IC50, µM. 79% of 170 active. AID 652145, 2013; call rule not given here
Of the large screens only hits and unclear results are named; the others gave an inactive call (follow-up assays come after a bar, where shown). Rule as the data show it, unless noted: active = inhibition above about 27%; inactive = the rest.

COc1cccc(CNC(=O)COC(=O)/C=C/c2ccc(SC)cc2)c1	FBA Mtb inh 37 | Mtb FBA inh conf active | GDH-TPI counter-2 active
Cc1ccc(CNC(=O)CN(C(=O)C2(C)CC(=O)N=C3C=CC=CN32)c2ccc(F)cc2)cc1 (stereo unspecified)	FBA Mtb inh 69.3 | Mtb FBA inh conf inactive | GDH-TPI counter-2 inactive
COc1ccc2[nH]c(C(=O)N(Cc3ccccn3)Cc3ccccn3)cc2c1	FBA Mtb inh 34 | Mtb FBA inh conf 132 | GDH-TPI counter-2 113
O=[N+]([O-])c1ccc(CSc2ccc(S(=O)(=O)N3CCOCC3)cn2)cc1	BoNT-F LC inh inconclusive, Bead autofluor inconclusive
O=C(NNC(=O)c1cc(Cl)ccc1O)c1ccc(NS(=O)(=O)c2cccs2)cc1	FBA Mtb inh 29 (no result: BoNT A protease, BoNT-F LC inh, Anthrax LF prot, Bead autofluor) | Mtb FBA inh conf active | GDH-TPI counter-2 active
Cc1c(O)ccc2c(CN3CCN(C/C=C/c4ccccc4)CC3)cc(=O)oc12	FBA Mtb inh 64.0 | Mtb FBA inh conf 73.9 | GDH-TPI counter-2 56.4
CCOc1ccc(Br)cc1C(=S)N1CCCC1	none
CN(C)CCNC(=S)Nc1ccc(Cl)cc1Cl	none
O=C(O)c1cnc2ccccc2n1	FBA Mtb inh 33 | Mtb FBA inh conf 62 | GDH-TPI counter-2 43
C(=N\Nc1ncnc2sc3c(c12)CCC3)/c1ccncc1	none
COc1ccc(C(C)=O)cc1COC(=O)c1ccc2c(c1)OCO2	none
COc1ccc(CN2CC34C=CC(O3)C(C(=O)O)C4C2=O)cc1 (stereo unspecified)	none
N#Cc1c(NCCCO)nc(NCc2ccccc2)c2c1CCN(Cc1ccccc1)C2	FBA Mtb inh 32.1 | Mtb FBA inh conf 115.7 | GDH-TPI counter-2 107.9
CC1(C(=O)N(CC(=O)NC2CCCC2)Cc2ccco2)CC(=O)N=C2C=CC=CN21 (stereo unspecified)	FBA Mtb inh 65 | Mtb FBA inh conf 118 | GDH-TPI counter-2 72
CCc1c(C(C)S(=O)(=O)c2ccc(C)cc2)[nH]c(=O)n1-c1ccc(OC(F)(F)F)cc1 (stereo unspecified)	none
COc1cc(OC)cc(-c2c(-c3ccc(F)cc3)c3cc(-c4ccc5[nH]ccc5c4)ccc3n2C)c1	FBA Mtb inh 49.4 | Mtb FBA inh conf inactive | GDH-TPI counter-2 inactive
CC(C)(Cc1ccccc1)/[N+]([O-])=C\c1ccccc1	none
COc1ccc2[nH]c(=O)c(C(=O)O)cc2c1	FBA Mtb inh 53 | Mtb FBA inh conf 66 | GDH-TPI counter-2 61
Cn1ccc2c(-c3ccc4c(c3)OCCO4)cc3c(c21)C1CCC3O1 (stereo unspecified)	FBA Mtb inh 109 (no result: GDH-TPI counter-1) | Mtb FBA inh conf inactive | GDH-TPI counter-2 inactive
Nc1nc(N2CCOCC2)nc2ccccc12	FBA Mtb inh 75 | Mtb FBA inh conf inactive | GDH-TPI counter-2 inactive
CCCc1cc(=O)oc2cc(C)cc(OCC(=O)NCCCN3CCCC3=O)c12	FBA Mtb inh 66 | Mtb FBA inh conf active | GDH-TPI counter-2 active
Cc1ccccc1NC(=O)NNC(=O)c1ccc2ccccc2c1O	FBA Mtb inh 31 | Mtb FBA inh conf 55 | GDH-TPI counter-2 36
CC(C)(C)n1nnnc1C(c1ccc(F)cc1)N1CCC(C(N)=O)CC1 (stereo unspecified)	none
CCOC(=O)Cc1c(C)nc(N)[nH]c1=O	none
Cc1ccc2[nH]c(-c3cccc(N)c3)cc2c1	FBA Mtb inh 43.5 | Mtb FBA inh conf 151.5 | GDH-TPI counter-2 128.5
CCN(CC)c1nc(N)c2c(N)nc3c(c2c1C#N)CC(c1ccccc1)O3 (stereo unspecified)	none
CCOC(=S)N/C(=N\S(=O)(=O)c1ccccc1)c1ccccc1	none
Cn1c(=O)c2cc(NC(=O)Nc3cccnc3)ccc2n1-c1ccc(C(C)(C)C)cc1	FBA Mtb inh 31.2 | Mtb FBA inh conf inactive | GDH-TPI counter-2 14.4
Cc1noc2ncnc(N3CCN(c4cccc(Cl)c4)CC3)c12	none
CC1CCCN(S(=O)(=O)c2cccc(-c3cn4cccnc4n3)c2)C1 (stereo unspecified)	FBA Mtb inh 75 | Mtb FBA inh conf 122 | GDH-TPI counter-2 139
Cc1ccccc1C1N=C2Oc3ccccc3C=C2C(=O)N1 (stereo unspecified)	FBA Mtb inh 95.9 (no result: GDH-TPI counter-1) | Mtb FBA inh conf 70.2 | GDH-TPI counter-2 52.2
O=C(O)/C(CC(=O)c1ccc(Cl)cc1)=N/Nc1ccc([N+](=O)[O-])cc1[N+](=O)[O-]	none
COc1cc(Br)cc(C2C3=C(CCCC3=O)N(c3ccc(F)cc3)C3=C2C(=O)CCC3)c1O	none
Cc1nn(-c2ccccc2)c2nc(-c3cccs3)cc(C(=O)NN)c12	none
CC1(C)CC(=O)C2=C(C1)N(CCN1CCOCC1)C1=C(C(=O)CC(C)(C)C1)C2c1ccc(Cl)cc1	FBA Mtb inh 36 | Mtb FBA inh conf inactive | GDH-TPI counter-2 inactive | GDH-TPI dose 4.6
Cc1c(C)c2cc(Cl)c(OCC(=O)NCCCN3CCCC3=O)cc2oc1=O	GDH-TPI counter-1 34, FBA Mtb inh 45 | Mtb FBA inh conf inactive | GDH-TPI counter-2 inactive | GDH-TPI dose 7.1
O=C(Nc1cccc2ccccc12)N1CCN(c2ccc(F)cc2)CC1	FBA Mtb inh 30 | Mtb FBA inh conf 54 | GDH-TPI counter-2 55
CC1CCCN(C(=O)CSc2nc3ncccc3[nH]2)C1 (stereo unspecified)	none
Cc1cnc(C(=O)OCC(=O)NC2CCCCCC2)cn1	none
Cc1nn(-c2ccccc2)c2nc(Cl)c(C(=O)O)cc12	FBA Mtb inh 30.7 | Mtb FBA inh conf active | GDH-TPI counter-2 active
CC1(C)Cc2nc(N3CCOCC3)c(C#N)cc2CO1	FBA Mtb inh 49 | Mtb FBA inh conf 37 | GDH-TPI counter-2 35
Cc1ccc(C(=O)Nc2nc(=O)n(C(=O)c3ccccc3C)s2)cc1	none
O=C(O)c1cc2cc(OCc3ccccc3)ccc2[nH]1	FBA Mtb inh 39 | Mtb FBA inh conf 129 | GDH-TPI counter-2 97
S=C(NCc1ccccn1)Nc1cccc(Cl)c1	none
O=C(NCc1ccccc1)NC1(C(=O)N2CCOCC2)CCCCC1	none

From PubChem BioAssay
